Laboratory results published in PubChem BioAssay.

Assay: compound effects on multiple myeloma cell viability – MM1S, calcein-AM fluorescence, 48 h, basal, profiling panel (AID 1165);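 note: viability of MM1S multiple myeloma cells under basal unstimulated conditions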
Details: higher = more signal
Note: test concentration not given here.

Question: Which z-score does the source give for C=C[C@@H](COC(=O)OC(C)(C)C)N(Cc1ccc(OC)cc1)S(=O)(=O)c1ccc(Br)cc1 here?
Answer: -3.08

Question: Which z-score does the source give for C=C(/C(=C/C[C@H](OC(C)=O)c1ccc(CO)o1)c1cc(C(=O)OC)ccc1OC)C(C)C here?
Answer: -2.37

Question: For COc1ccc(CCNC(=O)[C@@]2(Sc3ccc(C)cc3)CC(=O)N(C(C)C)[C@@H]2c2ccc(CO)cc2I)cc1, which z-score is on record?
Answer: -3.07

Question: For COc1ccc(CCNC(=O)[C@@]2(C)c3ccccc3C(=O)N(C(C)C)[C@H]2c2ccc(CO)cc2)cc1, which z-score is on record?
Answer: -1.35

Question: For CC(C)N1C(=O)[C@@]2(Cc3ccccc31)c1ccccc1C(=O)N(Cc1ccccc1Cl)[C@H]2c1ccc(CO)cc1, which z-score is on record?
Answer: -1.58

Question: For C=CCOC(=O)[C@H]1[C@@H]2C(=O)O[C@@H](c3ccccc3)[C@@H](c3ccccc3)N2[C@@H](c2ccc(OCCOC(=O)[C@H]3C[C@H]4C(=O)N[C@@H](CCCCN(C)C)C(=O)N4[C@H]3c3ccc(O)cc3)cc2)[C@]12C(=O)Nc1ccc(I)cc12, which z-score is on record?
Answer: -0.203

Question: For CC(C)OC(=O)C=C1C[C@@H](c2ccccn2)O[C@@H](c2ccccn2)O1, which z-score is on record?
Answer: 0.667

Question: Which z-score does the source give for COC(=O)[C@@]1(Cc2ccc(OC)cc2)[C@H]2c3cc(C(=O)N(C)C)n(CCc4ccccn4)c3C[C@H]2CN1C(=O)c1ccccc1 here?
Answer: -1.19

Question: For COC(=O)[C@@]1(Cc2ccccc2)N=C(c2ccc(OCCCO)cc2)O[C@H]1c1ccccc1, which z-score is on record?
Answer: -3.6

Assay: calcein-AM signal in unstimulated myeloma cells – cell-based, calcein-AM fluorescence, 48 h, PK04 Diversity Set, profiling panel (AID 1166);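 note: cells grown under basal conditions without added stimulus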
Details: RPMI8226 myeloma viability, higher = more signal

Question: For Cc1ccc(N2C(=O)c3ccccc3[C@@H](C(=O)NC3CC3)[C@@H]2c2ccc(CO)cc2)nc1, which z-score is on record?
Answer: -2.27

Question: Which z-score does the source give for CCCCC(CC)C(O)C1C=CC2C(=O)N(Cc3ccccc3)C(=O)C2N1n1cnnc1 (centres undefined) here?
Answer: -0.208

Question: Which z-score does the source give for C[C@H]1NC(=O)[C@@]23C(=O)N[C@@H](Cc4ccccc4)C2[C@H](C)[C@@]2(C)O[C@H]2C3/C=C/C/C=C\CNC(=O)[C@@H]2CCCN2C1=O (some centres undefined) here?
Answer: 0.727

Question: With CC(=O)n1cc(C(O)C2C=CC3C(=O)N(c4ccccc4)C(=O)C3N2Nc2ccc([N+](=O)[O-])cc2)c2ccccc21 (centres undefined) as the compound, how does the z-score read?
Answer: -0.315

Question: Which z-score does the source give for C[C@@]1([C@@H](NC(=O)c2ccc(-c3ccccc3)cc2)c2ccc(Cl)cc2)C[C@H]1C1CCCCC1 here?
Answer: -4.76

Question: Which z-score does the source give for C=CCNC(=O)[C@@H]1[C@H]2C(=O)O[C@H](c3ccccc3)[C@H](c3ccccc3)N2[C@H](c2ccc(O)cc2)[C@@]12C(=O)Nc1ccc(C#CCNC(N)=O)cc12 here?
Answer: -0.179

Question: With C=C(/C(=C/C[C@H](OC(C)=O)c1ccccc1OCCO)c1cnc2ccccc2c1)C(C)C as the compound, how does the z-score read?
Answer: -2.23

Question: With COc1ccc(/C=C/C=O)cc1 as the compound, how does the z-score read?
Answer: -1.22

Question: For COCCOC(=O)N1C(=O)[C@@]2(c3cc(C#Cc4ccc(OC)cc4)ccc31)[C@H](c1ccc(OCCO)cc1)N1[C@H](c3ccccc3)[C@H](c3ccccc3)OC(=O)[C@H]1[C@@H]2C(=O)N1CCN(c2ncccn2)CC1, which z-score is on record?
Answer: -0.412

Question: For COc1ccc(CCNC(=O)[C@@]2(Sc3ccc(C)cc3)CC(=O)N(C3Cc4ccccc4C3)[C@@H]2c2ccc(CO)cc2I)cc1, which z-score is on record?
Answer: -1.99

Question: Which z-score does the source give for COc1ccc([Si](C)(C)[C@@H]2[C@@H](CC(=O)N3CCC[C@H]3CO)O[C@]3(C(=O)N(c4ccccc4)c4ccccc43)[C@H]2C)cc1 here?
Answer: 0.17

Question: With COc1ccc(C#Cc2ccc3c(c2)[C@]2(C(=O)N3)[C@H](C(=O)NC[C@H](O)c3ccccc3)[C@H]3C(=O)O[C@H](c4ccccc4)[C@H](c4ccccc4)N3[C@@H]2c2ccc(O)cc2)cc1 as the compound, how does the z-score read?
Answer: -4.13

Question: With CC(C)C[C@@H]1NC(=O)[C@@H]2C[C@H](C(=O)O)[C@H](c3cccc(OCCO)c3)N2C1=O as the compound, how does the z-score read?
Answer: -0.57

Question: Which z-score does the source give for CC#CC(=O)Oc1ccccc1C=CC(=O)OCC here?
Answer: -2.23

Question: Which z-score does the source give for CO[C@H]1O[C@H](CO)[C@@H](OC(=O)Nc2ccccc2)[C@H](OC(=O)Nc2ccccc2)[C@@H]1OC(=O)Nc1ccccc1 here?
Answer: -1.98

Question: For COCCOC(=O)N1C(=O)[C@@]2(c3ccccc31)[C@H](C(=O)N1CCc3cc(OC)c(OC)cc3C1)[C@H]1C(=O)O[C@H](c3ccccc3)[C@H](c3ccccc3)N1[C@@H]2c1ccc(OCCO)cc1, which z-score is on record?
Answer: 0.494

Question: Which z-score does the source give for O=C1N(Cc2ccccc2)c2ccccc2[C@@H]2OC(c3ccc(OCCCO)cc3)=N[C@]12CCS(=O)(=O)c1ccccc1 here?
Answer: 0.144

Question: For C=C(CCCC)C(=O)CC[C@@H](OC(=O)c1ccccc1-c1ccccc1C(=O)O)c1ccc(OCCO)cc1, which z-score is on record?
Answer: -3.04

Question: For NC(=O)N1C(=O)C2C(C1=O)C1C=C(c3ccc(CO)cc3)C2C(c2cccs2)N1Cc1cccc(OC(F)(F)F)c1 (centres undefined), which z-score is on record?
Answer: -2.08

Question: Which z-score does the source give for COc1ccc([C@H]2OC[C@@H]3C[C@@H](Cc4ccccc4)C(=O)N32)cc1 here?
Answer: 0.215
